Assay outcomes from PubChem BioAssay.
A selection: hits, their analogues and other compounds. The true share with any hit is near 19%.
S-ASM inh: blocks human secretory acid sphingomyelinase. P17405. placental ASM, HMU-PC fluorogenic substrate, 60 min. Potency, µM (series often up to 57.5 µM), inactives show top-dose activity change, negative = inhibition, usual class: inhibitors. actives 0.006% (n = 340,000). AID 504937; also: potency is read from the fitted curve at half-maximal effect
Target sequence (P17405 47-631 limits assumed): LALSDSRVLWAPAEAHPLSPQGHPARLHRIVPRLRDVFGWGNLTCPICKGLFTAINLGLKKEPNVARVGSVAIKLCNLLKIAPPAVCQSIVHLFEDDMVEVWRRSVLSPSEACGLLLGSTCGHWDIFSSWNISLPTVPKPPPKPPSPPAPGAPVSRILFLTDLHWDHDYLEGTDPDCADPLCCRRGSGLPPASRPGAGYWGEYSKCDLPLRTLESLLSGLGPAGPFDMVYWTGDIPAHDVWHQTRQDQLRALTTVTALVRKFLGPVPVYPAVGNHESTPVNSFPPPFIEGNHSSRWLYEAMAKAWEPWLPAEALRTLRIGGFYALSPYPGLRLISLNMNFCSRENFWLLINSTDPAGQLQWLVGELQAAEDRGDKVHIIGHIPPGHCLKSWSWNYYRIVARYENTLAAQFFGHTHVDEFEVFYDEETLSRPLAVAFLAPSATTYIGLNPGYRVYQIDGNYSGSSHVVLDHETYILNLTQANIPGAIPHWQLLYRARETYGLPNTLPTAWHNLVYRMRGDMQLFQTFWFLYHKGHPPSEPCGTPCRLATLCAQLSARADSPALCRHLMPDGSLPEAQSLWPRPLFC
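qHTS format. ASM enzyme prepared from human placenta hydrolyses the fluorogenic substrate HMU-PC0 (9 uM final) over 60 min at 37 °C after a 10 min compound preincubation.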
TGFb inhibitor: inhibitors of TGF-b signaling | HepG2 CAGA-GFP TGF-b/SMAD3 reporter, GFP fluorescence, 18 h; TGF-beta stimulated, 500 pg/mL final | actives 1.2% (n = 410,000) | Potency, µM (doses to about 46.1 µM), without a hit: at the highest dose activity, negative = inhibition, most hits filed as inhibitors; also: potency is read from the fitted curve at half-maximal effect; % is scaled to controls: 0 for no effect and ±100 for the full control effect; nearly all actives have a fitted effect of over 65% in size
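Using HEPG2 CAGA-GFP reporter cells at 1000 cells/well, we pinned test compounds, stimulated with recombinant TGF-beta (500 pg/mL final) and measured total well GFP after 18 h.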
TDP1 cell CPT: DT40-hTDP1 cell growth loss with CPT | chicken DT40 Tdp1-/-;hTDP1 cells + 20 nM CPT, ATP luminescence, 48 h | Potency, µM (doses to about 46.2 µM), inactives show at the highest dose activity change, negative = growth inhibition, hits mostly inhibitors | actives 12% (n = 420,000) | AID 686979; also: potency is read from the fitted curve at half-maximal effect; % is scaled to controls: 0 for no effect and ±100 for the full control effect; nearly all actives have a fitted effect of over 55% in size
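Chicken DT40 Tdp1-/- cells stably complemented with human TDP1 were seeded at 400 cells/well in medium containing 20 nM camptothecin, exposed to pin-transferred compounds, and grown at 37 °C for at least 48 hr. Viability was read as ATP luminescence.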
TDP1 cell noCPT: qHTS for Inhibitors of human tyrosyl-DNA phosphodiesterase 1 (TDP1): qHTS in cells in absence of CPT; DT40 Tdp1-/- hTDP1 cells, no CPT, ATP luminescence, 48 h; Potency, µM (highest dose often 46.2 µM), for inactives: at the top dose activity change, negative = growth inhibition, usual class: inhibitors; actives 15% (n = 420,000); AID 686978, 2013; also: potency is read from the fitted curve at half-maximal effect; % is scaled to controls: 0 for no effect and ±100 for the full control effect; nearly all actives have a fitted effect of over 55% in size
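DT40 Tdp1-/-;hTDP1 cells, no CPT (DMSO vehicle only), 400 cells/well; compounds pin-transferred; ≥48 hr, 37 °C; CellTiter-Glo 30 min RT dark, luminescence read.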
HepG2 tox-1: HepG2 cytotoxicity, counter-screen for TGF-b inhibitors. HepG2 CAGA-GFP viability, ATP luminescence, 18 h. Potency, µM (series often up to 46.1 µM), inactives show at the highest dose activity change, negative = cytotoxicity, actives largely listed as cytotoxic. actives 0.76% (n = 410,000); also: potency is read from the fitted curve at half-maximal effect
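HepG2 CAGA-GFP cells (1000/well, DMEM with 1% FBS) received compound, then TGF-beta at 500 pg/mL final, and were incubated 18 hours at 37 degrees C. Viability was read by CellTiter-Glo luminescence. Media-only wells were set as complete cell-killing and DMSO as no toxicity.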
IL-1B inflam inh: inflammasome signaling inhibition, IL-1 beta readout | THP-1 LPS/ATP IL-1B secretion, AlphaLISA, 16 h; hits give low values | actives 4.7% (n = 360,000) | activity change, % at 57.5 µM; in the data active = activity change below about -50%; inconclusive = mostly about -30% to -49%; also: % is scaled to controls: 0 for no effect and ±100 for the full control effect
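THP-1 cells pretreated 1 hr with compounds (up to 57.5 uM final), then stimulated with LPS (250 ng/mL final) plus ATP (1.25 mM final); secreted IL-1B measured by AlphaLISA after 16 hr, decreased signal indicating inhibition.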
TGFb CAGA inh: TGF-b pathway inhibition, cherry-pick retest | HepG2 CAGA-GFP TGF-b reporter, GFP fluorescence, 18 h; cells stimulated with TGF-beta, 500 pg/mL | actives 63% (n = 1,600) | AID 720534 | shares compounds with TGFb inhibitor | Potency, µM (titrated, usually from 46.1 µM), for the others: top-dose activity, negative = inhibition, most hits filed as inhibitors; also: potency is read from the fitted curve at half-maximal effect; % is scaled to controls: 0 for no effect and ±100 for the full control effect; nearly all actives have a fitted effect of over 65% in size
HepG2 tox-2: HepG2 cytotoxicity, TGF-b inhibitor counterscreen | Potency, µM (highest dose often 46.1 µM), for the others: top-dose activity, negative = cytotoxicity, usual class: inhibitors | HepG2 CAGA-GFP viability, ATP luminescence, 18 h; cells stimulated with TGF-beta, 500 pg/mL | actives 27% (n = 1,600) | shares compounds with TGFb inhibitor; also: potency is read from the fitted curve at half-maximal effect; % is scaled to controls: 0 for no effect and ±100 for the full control effect; nearly all actives have a fitted effect of over 70% in size
TGFb CCL64 inh: TGF-b inhibition, CCL64 orthogonal assay; AID 720536; Potency, µM (series often up to 46.1 µM), for the others: top-dose activity, negative = inhibition, usual class: inhibitors; shares compounds with TGFb inhibitor; actives 41% (n = 1,600); CCL64 CAGA-GFP reporter, TGF-b stimulated, GFP fluorescence, 18 h; also: potency is read from the fitted curve at half-maximal effect; nearly all actives have a fitted effect of over 65% in size
TGFb COP inh: validation of TGF-b inhibitors in HepG2 COP promoter reporter; shares compounds with TGFb inhibitor; HepG2 COP-GFP TGF-b reporter, GFP fluorescence, 18 h; cells stimulated by added recombinant TGF-beta; Potency, µM (doses to about 46.1 µM), inactives show top-dose activity, negative = inhibition, most hits filed as inhibitors; actives 3% (n = 1,600); also: potency is read from the fitted curve at half-maximal effect; nearly all actives have a fitted effect of over 70% in size
The depositor's hits bear a star; i = inactive; ? = inconclusive; nt = not tested or not shown. Unless noted, calls follow the shape of the dose curve; as a rule, active = well fitted curve in the direction sought with a large enough effect; inconclusive = small, poorly fitted or top-dose-only effect, or another doubt; inactive = no such curve, though single readings can be large; an effect the other way counts as inactive or inconclusive.

SMILES | S-ASM inh | TGFb inhibitor | TDP1 cell CPT | TDP1 cell noCPT | HepG2 tox-1 | IL-1B inflam inh | TGFb CAGA inh | HepG2 tox-2 | TGFb CCL64 inh | TGFb COP inh
CC(C)C[C@@H](CN1CCCC1CN1C(=S)NC[C@@H]1Cc1ccc(O)cc1)N1C[C@H](Cc2ccccc2)N(CC2CCCCCC2)C1=S (stereo partly drawn) | -23.1% | 15.8µM* | ? | 23.1µM* | -6.8% | 0.5 | 10.3µM* | ? | 2.06µM* | 30.8%
CNc1cc(-c2ccccc2C(F)(F)F)ncn1 | nt | nt | -1.9% | 1.2% | nt | nt | nt | nt | nt | nt
CC(=O)N1c2ccc(S(=O)(=O)N3CCC(C(=O)Nc4cccc(C(F)(F)F)c4)CC3)cc2CC1C (stereo not drawn) | -7.0% | 11.2µM* | 16.4µM* | ? | -19.0% | -4.9 | 16.4µM* | ? | -22.8% | -7.7%
COc1ccc(C)cc1N=Nc1ccc(O)c2ncccc12 | -11.7% | 7.08µM* | 3.26µM* | 2.59µM* | -33.6% | -9.5 | 6.51µM* | -15.9% | 2.31µM* | 7.7%
COc1ccccc1CNC(=O)CN1C(=O)COc2ccc(S(=O)(=O)Nc3ccccc3)cc21 | nt | ? | -6.2% | ? | -37.6% | nt | nt | nt | nt | nt
O=C1C(Nc2ccc(O)cc2)=C/C(=N/S(=O)(=O)c2cccs2)c2ccccc21 | ? | 1µM* | 1.16µM* | 1.46µM* | 1.12µM* | -99.5* | 0.651µM* | 1.03µM* | 3.66µM* | 1.03µM*
COc1ccc(Nc2cc(C)nc3nc(C)nn23)cc1Cl | 1.5% | 3.4% | -18.4% | -12.8% | -4.2% | -21.2 | nt | nt | nt | nt
O=c1ccc2cc(S(=O)(=O)Nc3ccc(OC(F)(F)F)cc3)ccc2[nH]1 | nt | -20.6% | -0.6% | -15.8% | 3.3% | nt | nt | nt | nt | nt
COc1cccc(C(=O)/C=C/Nc2ccc(S(=O)(=O)Nc3nc(C)cc(C)n3)cc2)c1 | 131.4% | -2.9% | -19.0% | -32.8% | -9.0% | 17.2 | nt | nt | nt | nt
O=C(NCCN1CCOCC1)c1ccc(Cl)c(S(=O)(=O)N2CCCCCC2)c1 | -2.1% | 2.51µM* | -3.7% | -18.9% | -34.6% | 19.8 | ? | -9.5% | -2.5% | 1.0%
CN1CCC(N2CCN(C3CN(Cc4ccccc4)S(=O)(=O)C3)CC2)CC1 (stereo not drawn) | nt | 1.7% | 1.4% | 5.7% | 9.1% | 12.8 | nt | nt | nt | nt
CC(C)n1ncc2c(C(=O)N3CCN(Cc4ccc(Cl)s4)CC3)cc(C3CC3)nc21 | -0.7% | 10µM* | ? | ? | -1.3% | ? | ? | -28.6% | ? | -9.1%
